PubChem BioAssay AID1963322 (National Center for Advancing Translational Sciences (NCATS), 2024)
Records with an inconclusive call do not appear. Unmarked numbers belong to inactive results. Active and inactive are the calls of the source. Calls come from the whole dose curve.

These molecules were tested against cAMP-dependent protein kinase catalytic subunit alpha (Homo sapiens) (UniProt P17612) (assay: Protein Kinase A (PKA-HiBiT) SDR gain of signal screen). Conditions: PKA-HiBiT structural dynamics response (SDR), luminescence gain of signal; series mostly up to 32.9 µM; activity change, positive = signal gain: at the top concentration.
Description: National Center for Advancing Translational Sciences (NCATS),
National Institute of Health (NIH), Maryland
Discovery and optimization of novel protein-binding ligands underlies many of the methods and applications of biology, drug discovery, clinical diagnostics, and environmental toxicology. Assays for detecting the interaction of, for example, a molecule with a macromolecular target also referred to here as the target of interest (TOI) is dependent on a compatible output technology. Depending on the nature and knowledge surrounding the TOI, whether a receptor, enzyme, regulatory subunit or scaffold, or a sequence-defined nucleic acid folded into a complex tertiary structure, assay strategies can vary widely.
Here we exploit ligand-biased changes in the structural dynamics of the target protein to control reporter alpha complementation allowing a non-competitive, non-functional, non-separation measure of ligand-target interaction.
Using a chemical library of >1,200 compounds enriched for scaffolds known to be associated with the inhibition of firefly luciferase (FLuc) activity (PubChem AIDs 2309) we first illustrate and compare the Structural Dynamics Response (SDR) assay vs. the standard functional FLuc enzyme assay (2). Secondly, we show the specificity and sensitivity of the SDR for the Abelson tyrosine kinase (ABL1) compared to the serine/threonine protein kinase A, using an enriched chemical library of 128 compounds selected, in part, for activity annotated with ABL1 kinase activity using the Pharos database (3).
(1) A. S. Dixon et al., NanoLuc Complementation Reporter Optimized for Accurate Measurement of Protein Interactions in Cells. ACS Chem Biol 11, 400-408 (2016).
Chemistry & Biology, 19, 1060 - 1072 (2012).
(3) K. J. Kelleher et al., Pharos 2023: an integrated resource for the understudied human proteome. Nucleic Acids Res 51, D1405-D1416 (2023).
PROTOCOL TABLE (as described by Inglese J, Shamu CE and Guy RK. 2007)
SEQUENCE No. (e.g., 1, 2, 3, etc.); […] (e.g., C. elegans, Compounds, Incubation, Read, etc.); VALUE and DESCRIPTION.
1. Reagent. Dispense 4 uL PKA-N-HiBiT enzyme per well at a final enzyme concentration of 10 nM in buffer into columns 2-48 of four replicate Greiner 1536-well white,solid bottom high base, medium plates per assay. Dispense respective buffer without enzyme at 4 uL/well in column 1 of assay plates using BioRaptr 2.
2. Compounds. Library compounds added at 23 nL/well by pin transfer. DMSO neutral control and H-89 positive control added at 25 nL/well, transfer by Mosquito dispenser.
3. Incubation. Incubate enzyme and compounds at room temperature for 30 min, protect from light.
4. Reagent. (SDR assay) Add 3 uL/well of Nano-Glo HiBiT reagent (Promega) to assay plates.
5. Incubation. (SDR assay) Incubate enzyme solution HiBiT reagent at room temperature for 10 min, protected from light.
6. Detector. (SDR assay) Luminescence measured using CCD-based camera (ViewLux) with settings as follows: Exposure, 1 sec; Gain, High; Speed, Slow; Binning, 2X.
In the case of `Cc1ccc(C(=O)Nc2ccc(CN3CCN(C)CC3)c(C(F)(F)F)c2)cc1C#Cc1cnc2[nH]ncc2c1`, the “activity change, positive = signal gain” value is reported as 7.29%. `COc1ccc(-n2c(SCC#N)nc3sc4c(c3c2=O)CCCC4)cc1` was tested, and the “activity change, positive = signal gain” value was 5.77%. `Cc1nc2ccc(-n3ncc(C(=O)c4cc5ccccc5[nH]4)c3N)cc2[nH]1` was tested, and the “activity change, positive = signal gain” value was 4.86%. For `CNc1ncc2cc(-c3cc(NC(=O)NCCC(C)(C)C)c(F)cc3C)c(C)nc2n1`, the “activity change, positive = signal gain” value was 2.19%. For `COc1cc(N2CCC(O)CC2)ccc1Nc1nc(Nc2ccccc2S(=O)(=O)C(C)C)c2[nH]cnc2n1`, the “activity change, positive = signal gain” value was 17.5%. With `N#Cc1ccc2ncnc(NCCc3ccccc3)c2c1` the “activity change, positive = signal gain” value was -3.27%. For `CN(c1ncccc1CNc1nc(Nc2ccc3c(c2)CC(=O)N3)ncc1C(F)(F)F)S(C)(=O)=O`, the Potency was 4.41 µM (active). With `Cc1sc2c(c1C)C(c1ccc(Cl)cc1)=N[C@@H](CC(=O)Nc1ccc(OCCOCCOCCOCCNc3cccc4c3C(=O)N(C3CCC(=O)NC3=O)C4=O)cc1)c1nnc(C)n1-2` (stereo not given in full) the “activity change, positive = signal gain” value was 4.85%. For `Cc1[nH]c2ccccc2c1C1=C(NCCc2ccc(F)cc2)C(=O)N(C)C1=O`, the “activity change, positive = signal gain” value was -30.9%. With `Nc1nc(Nc2ccc(S(N)(=O)=O)cc2)n(C(=S)Nc2c(F)cccc2F)n1` the Potency was 11.1 µM (active). In the case of `CO[C@H]1/C=C/O[C@@]2(C)Oc3c(C)c(O)c4c(O)c(c(/C=N\N5CCN(C6CCCC6)CC5)c(O)c4c3C2=O)NC(=O)/C(C)=C\C=C\[C@H](C)[C@H](O)[C@@H](C)[C@@H](O)[C@@H](C)[C@H](OC(C)=O)[C@@H]1C`, the “activity change, positive = signal gain” value is reported as -45.8%. `c1ccc(-c2oc3ncnc(NC[C@@H]4CCCO4)c3c2-c2ccccc2)cc1` was tested, and the “activity change, positive = signal gain” value was 5.8%. For `NC1CCC(Nc2nc(Nc3ccc(C(=O)N4CCCCC4)cc3)c3ncn(-c4cccc(F)c4)c3n2)CC1` (stereo not given), the Potency was 11.5 µM (active). For `CCCCCCCCCCCCc1ccc(S(=O)(=O)Nc2nncs2)cc1`, the “activity change, positive = signal gain” value was -1.75%. For `COc1cc2ncnc(-n3nc(-c4ccccn4)nc3N)c2cc1OC`, the “activity change, positive = signal gain” value was 6.78% [at 16.4 µM]. For `O=C(NCCO)c1cccc(-c2cc(Nc3ccc(OC(F)(F)F)cc3)ncn2)c1`, the “activity change, positive = signal gain” value was 1.64%. `O=C(Nc1ccc(OC(F)(F)F)cc1)c1sccc1NCc1ccnc2ccccc12` was tested, and the “activity change, positive = signal gain” value was 10.2%. `Cc1cc(F)ccc1-c1nc(NC(CO)CO)nc2c1ccc(=O)n2-c1c(F)cccc1F` was tested, and the “activity change, positive = signal gain” value was 4.46%. `C[C@@H]1CN(CC(=O)Nc2ccc3c(c2)Cc2cccc(-c4cc(=O)cc(N5CCOCC5)o4)c2S3)C[C@H](C)O1` was tested, and the “activity change, positive = signal gain” value was -4.67%. In the case of `COc1ccc(-n2c(C)c([N+](=O)[O-])c3ccc(O)cc32)cc1`, the “activity change, positive = signal gain” value is reported as 4.08%. In the case of `Cc1ccc(C(=O)Nc2ccc(Oc3cc4cnn(C)c4cc3-c3cn[nH]c3)c(F)c2)c(=O)n1-c1ccc(F)cc1`, the “activity change, positive = signal gain” value is reported as 8.3%. In the case of `CNC(=O)c1ccccc1Nc1nc(Nc2ccc(N3CCOCC3)cc2OC)ncc1Cl`, the “activity change, positive = signal gain” value is reported as 19.9%. With `COc1cc(N2CCC(N3CCN(C)CC3)CC2)ccc1Nc1ncc(Cl)c(Nc2ccccc2P(C)(C)=O)n1` the Potency was 5.55 µM (active). For `CO[C@@H](C(=O)N1Cc2[nH]nc(NC(=O)c3ccc(N4CCN(C)CC4)cc3)c2C1)c1ccccc1`, the “activity change, positive = signal gain” value was 3.68%. With `Cc1ccc(NC(=O)c2ccc(CN3CCN(C)CC3)cc2)cc1Nc1nc(-c2cccnc2)cs1` the “activity change, positive = signal gain” value was 5.21%. `Cc1ncc(NC(=O)c2ccc(CN3CCN(C)CC3)c(C(F)(F)F)c2)cc1Nc1nccc(-c2cccnc2)n1` was tested, and the “activity change, positive = signal gain” value was 8.51%. `c1ccc2c(-c3cnn4cc(-c5ccc(N6CCNCC6)cc5)cnc34)ccnc2c1` gave an activity change, positive = signal gain of 6.14% [at 3.64 µM]. For `O=C1C(c2c(O)[nH]c3ccccc23)=Nc2ccccc21`, the “activity change, positive = signal gain” value was 5.12%. With `C=CC(=O)Nc1cc2c(Nc3ccc(F)c(Cl)c3)ncnc2cc1OCCCN1CCOCC1` the “activity change, positive = signal gain” value was 4.93%. `Cc1nc(NC(=O)N2CCC[C@H]2C(N)=O)sc1-c1ccnc(C(C)(C)C(F)(F)F)c1` was tested, and the “activity change, positive = signal gain” value was -0.666%. With `C=CC(=O)N1CCC(Oc2cc3c(Nc4ccc(Cl)c(Cl)c4F)ncnc3cc2OC)CC1` the “activity change, positive = signal gain” value was 8.76%. `Cn1cc(-c2cc3c(N4CCN(c5ncc([C@@](C)(N)c6ccc(F)cc6)cn5)CC4)ncnn3c2)cn1` was tested, and the “activity change, positive = signal gain” value was 11.1%. With `CCOc1ccn(-c2ccc(F)cc2)c(=O)c1C(=O)Nc1ccc(Oc2ccnc(N)c2Cl)c(F)c1` the Potency was 0.813 µM (active). For `COc1cc2ncnc(Oc3cccc(NC(=O)Nc4cc(C(C)(C)C(F)(F)F)on4)c3)c2cc1OC`, the “activity change, positive = signal gain” value was 1.41%. With `Cn1ncc(NC(=O)c2nc(-c3c(F)cccc3F)sc2N)c1N1CC[C@@H](N)[C@H](F)CC1` the Potency was 0.7 µM (active). In the case of `O=C(NC1CCNCC1)c1[nH]ncc1NC(=O)c1c(Cl)cccc1Cl`, the “activity change, positive = signal gain” value is reported as 1.69%. With `O=c1c(O)c(-c2ccc(O)c(O)c2)oc2cc(O)cc(O)c12` the “activity change, positive = signal gain” value was -2.25%. For `CNC(=O)c1ccccc1Sc1ccc2c(/C=C/c3ccccn3)n[nH]c2c1`, the “activity change, positive = signal gain” value was -5.73%. In the case of `Cc1cc(O)c2c(c1)C(=O)c1cc(O)cc(O)c1C2=O`, the “activity change, positive = signal gain” value is reported as -17%. With `Cc1cc(Nc2ncc3cc(-c4c(Cl)cccc4Cl)c(=O)n(C)c3n2)ccc1F` the “activity change, positive = signal gain” value was -18.3%.
